Screens from PubChem BioAssay.
Fluorescein autfl – qHTS Assay for Spectroscopic Profiling in Fluorescein Spectral Region | Compound autofluorescence, 480/540 nm, fluorescein-equivalent; active compounds read high | max fluorescein-equivalent concentration, M | 59,000 compounds, 0.91% hits; in the data active = max fluorescein-equivalent concentration above about 10 nM; inconclusive = between about 1.1 nM and that limit
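Read-out is intrinsic compound fluorescence at 480/540 nm (excitation/emission), expressed as dye-equivalent concentration using a fluorescein standard series run on every plate. Compounds sat 15 min at room temperature in 100 mM Tris, pH 8.0.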
Rhodamine fluor – qHTS Assay for Spectroscopic Profiling in Rhodamine Spectral Region; Rhodamine-region fluorescence, 547/598 nm, Tris buffer; active compounds read high; 59,000 compounds, 0.05% hits; max dye-equivalent concentration, M; in the data active = max dye-equivalent concentration above about 11 nM; inconclusive = between about 1.1 nM and that limit
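qHTS spectral profiling of compounds without any target or enzyme present, in pH 8.0 Tris buffer; plates were read after a 15-minute room-temperature incubation using the rhodamine-region filter set.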
A488 fluor – qHTS Assay for Spectroscopic Profiling in A488 Spectral Region; compound autofluorescence, A488 spectral region, dye equivalency; Compound Type: qHTS ECL - MLSMR; max dye equivalency, M; 59,000 compounds, 0.1% hits; AID 591, 2007
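Intrinsic compound fluorescence is measured in 100 mM Tris buffer at pH 8.0 following 15 min incubation at room temperature. Intensities at 480 nm excitation/540 nm emission are calibrated to an on-plate A488 concentration series, giving dye-equivalent concentrations.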
Resorufin fluor – qHTS Assay for Spectroscopic Profiling in Resorufin Spectral Region; Compound fluorescence, resorufin region 547/598 nm, buffer; active compounds read high; max dye-equivalent concentration, M; 59,000 compounds, 0.04% hits; AID 588, 2007
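Intrinsic fluorescence profiled in the resorufin window (ex 547 nm, em 598 nm) after 15 min at room temperature in pH 8.0 Tris buffer (100 mM); responses normalized against a six-point resorufin standard series as dye-equivalent concentration.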
TexasRed autofl – qHTS Assay for Spectroscopic Profiling in Texas Red Spectral Region; 59,000 compounds, 0.06% hits; Compound fluorescence, Texas Red channel, 547/618 nm; active compounds read high; max dye-equivalent concentration, M; AID 587, 2007; in the data active = max dye-equivalent concentration above about 10 nM; inconclusive = between about 1.1 nM and that limit
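Compound titrations in 100 mM Tris pH 8.0 were incubated 15 min at room temperature and read at 547 nm excitation / 618 nm emission. Texas Red six-point standard curve on each plate converted fluorescence to dye-equivalent concentration.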
A647 fluor – qHTS Assay for Spectroscopic Profiling in A647 Spectral Region | Compound fluorescence, A647 channel (570/671 nm), Tris buffer | max dye-equivalent concentration, M | 59,000 tested, under 10 active | AID 592, 2007;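 note: values scaled relative to a standard on each plate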
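Spectral profiling of library compounds in pH 8.0 Tris: 15 min room-temperature incubation, single ex/em pair (570/671 nm), response normalized to Alexa 647 equivalents.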
Starred values were filed as active, the others as inactive; i = inactive; ? = inconclusive; ! = repeats disagree. Hits are enriched below; roughly 0.95% of the tested compounds scored in any of these assays. Unless noted, the rule behind the calls is not given here.

SMILES | Fluorescein autfl | Rhodamine fluor | A488 fluor | Resorufin fluor | TexasRed autofl | A647 fluor
CC(=O)Oc1ccc(/C=C\C(=O)C[C@@H]2O[C@@H](Oc3cc(OC(C)=O)c4c(c3)O[C@@H](c3ccc(OC(C)=O)cc3)CC4=O)[C@H](OC(C)=O)[C@H](OC(C)=O)[C@@H]2OC(C)=O)cc1 | 1.28e-08M* | i | i | i | i | 5.2e-09
O=C1c2ccccc2-c2onc3ccc(NCCCn4ccnc4)c1c23 | 4.57e-06M* | 6.22e-07M* | 2.61e-07M* | 6.55e-07M* | 1.38e-07M* | 5.07e-08
N#[N+]c1ccc(Nc2ccccc2)cc1 | 1.28e-08M* | i | i | i | i | 1e-09
CCCC(=O)Nc1ccc(NC(=O)c2ccccc2Cl)nc1 | 1.1e-08M* | i | i | i | i | 1e-09
Cc1cccc(-n2c(O)c(C=Nc3ccc4c(c3)OCO4)c3ccccc3c2=O)n1 | 5.84e-08M* | i | ? | i | i | 3.03e-08
O=C(O)c1cc(Cl)c2ccccc2c1O | ? | i | i | i | i | 1e-09
CN[C@H]1[C@H](O)[C@@H](O[C@@H]2[C@H](O)[C@@H](O[C@H]3OC(CN)=CC[C@H]3N)[C@@H](N)C[C@H]2N)OC[C@@]1(C)O | ? | i | i | i | i | 1e-09
CCCCCNC(=O)C(C#N)c1nc2ccccc2nc1N1CCCC1 (centres undefined) | 5.52e-07M* | i | 2.89e-08M* | i | i | 1e-09
CC1=c2c(oc3cc(O)c(Nc4c(C)cc(O)cc4O)c(C)c23)=CC(=O)C1=Nc1c(C)cc(O)cc1O | 1.47e-08M* | 1.17e-07M* | i | 7.41e-08M* | 2.63e-07M* | 9.94e-08
COc1cccc(Nc2ncc3nc(-c4cn(C)c5ccccc45)c(=O)n(C[C@H]4CCCO4)c3n2)c1 | 1.56e-08M* | i | i | i | i | 1e-09
Cc1ccc2nc3sc(C(=O)N4CCOCC4)c(N)c3cc2c1 | 8.1e-08M* | i | ? | i | i | 1.1e-09
COC(=O)c1sccc1NC(=O)c1cc2c(s1)CCCC2 | i | i | i | i | i | 4.3e-09
CCOc1ccc(C2C(C#N)=C(N)SC(N)=C2C#N)cc1OCC | 1.43e-08M* | i | i | i | i | 2.18e-08
O=C(O)[C@@H]1CCCN1Cc1cc2ccccc2c2ccccc12 | ? | i | i | i | i | 5.69e-08
CCN1C(=O)/C(=C\N2CCCc3ccccc32)SC1=S | 2e-08M* | i | i | i | ? | 2.7e-09
N#Cc1c(N)sc2c1CCCCCC2 | i | i | i | i | i | 1e-09
CCCN1CCCc2cc(CN)ccc21 | 3.28e-08M* | i | ? | i | i | 1e-09
CC1(C)CC(=O)c2cc(C(=O)N3CCCCC3)c(=O)n(-c3ccc(Cl)cc3)c2C1 | i | i | i | i | ? | 8.1e-09
O=c1[nH]c2ccccc2nc1NCCN1CCOCC1 | ? | i | i | i | i | 4.8e-08
COc1ccc2cc(C(c3nnnn3CCc3ccccc3)N3CCC(O)CC3)c(=O)[nH]c2c1 (centres undefined) | 1.44e-08M* | 2.4e-08M* | i | 1.29e-08M* | 4.1e-08M* | 1.2e-09
O=c1[nH]cnc2scc(-c3ccc(F)cc3)c12 | i | i | i | i | i | 1e-09
c1ccc(-c2nnc(Cn3c4ccccc4c4nc5ccccc5nc43)o2)cc1 | ? | i | i | i | i | 4.71e-08
COCCCNC(=O)C(C#N)c1nc2ccccc2nc1N1CCCC1 (centres undefined) | 6.6e-08M* | i | ? | i | i | 1.62e-08
COc1cc(/C=C(\C#N)C(=O)c2ccc(O)c(O)c2)cc(I)c1O | 1.32e-08M* | i | i | i | i | 1e-09
Cn1c(=S)c2[nH]c(SCCN3C(=O)c4ccccc4C3=O)nc2n(C)c1=O | ? | i | i | i | i | 2.9e-09
SMILES | Fluorescein autfl | Rhodamine fluor | A488 fluor | Resorufin fluor | TexasRed autofl | A647 fluor
c1cncc(-c2cncnc2NC2CCNCC2)c1 | 1.41e-08M* | i | i | i | i | 3.74e-08
CCCCn1c2nc3ccccc3nc2c2c(=O)n(CCC)cnc21 | i | i | i | i | ? | 6.5e-09
CCOC(=O)N1CCN(c2nc3ccccc3nc2C(C#N)C(=O)NCCc2ccccc2)CC1 (centres undefined) | 1.13e-08M* | i | i | i | i | 1e-09
c1ccc(CC2CCN(c3nc4ccccc4n4nnnc34)CC2)cc1 | ? | i | i | i | i | 3.27e-08
FC(F)(F)c1nc2ncc(Cl)cc2[nH]1 | i | i | i | i | i | 3.6e-09
CC(=O)N1CCN(C2=Nc3cccc4cccc2c34)CC1 | 2.71e-08M* | i | i | i | i | 3.58e-08
COc1ccccc1NC(=O)c1cc2ccc(O)cc2o/c1=N\O | 1.45e-08M* | i | i | i | i | 3.38e-08
CN1C(C(=O)Nc2ccccn2)=C(O)c2ccccc2S1(=O)=O | 1.22e-08M*! | i | i | i | i | 4.2e-08
COC(=O)c1ccc2c(c1)NC(=O)C(N1CCCC1)S2 (centres undefined) | ? | i | i | i | i | 3.52e-08
CCOc1ccc(C2C(C#N)=C(N)SC(N)=C2C#N)cc1OC | ? | i | i | i | i | 3.78e-08
Cc1cc2nc3c(=O)[nH]c(=O)nc-3n(CC(O)C(O)C(O)CO)c2cc1C (centres undefined) | 7.8e-07M* | ? | 3.12e-08M* | ? | i | 1e-09
CC(C)N1CC2=C(OC(N)=C(C#N)C2c2cccnc2)/C(=C/c2cccnc2)C1 (centres undefined) | ? | i | i | i | 1.28e-08M* | 6.2e-09
Cn1c(=O)[nH]c2cc(Cl)cnc21 | 1.79e-08M* | i | i | i | i | 9.03e-08
CCC1(c2ccccc2)C(=O)NCNC1=O | 1.2e-08M*! | i | i | i | i | 3.45e-08
CCN(CC)c1nc2ccccc2nc1C(C#N)C(=O)NCCc1ccccc1 (centres undefined) | 1.13e-07M* | i | ? | i | ? | 1.48e-08
Cc1ccc(C2C(C#N)=C(N)SC(N)=C2C#N)c(C)c1 | 1.03e-08M* | i | i | i | i | 1.95e-08
COc1ccc(N2C(=O)CC(N(Cc3ccc(S(N)(=O)=O)cc3)C(C)=O)C2=O)cc1 (centres undefined) | i | i | i | i | i | 1e-09
CCOC(=O)N1CCN(c2ccc(Cl)c(Cl)c2)CC1 | i | i | i | i | i | 2.4e-09
